Experimental findings from PubChem BioAssay (NCATS) are described below.

Molecules are shown by their SMILES. Results filed as inconclusive are left out. Active and inactive are the calls of the source. Unless noted, calls come from the whole dose curve; as a rule, active = well fitted curve in the direction sought with a large enough effect; inconclusive = small, poorly fitted or top-dose-only effect, or another doubt; inactive = no such curve, though single readings can be large; an effect the other way counts as inactive or inconclusive.

Test [1] in a line: Cell Viability - LYMP2-024 (AID 988).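 Note: plate controls were DMSO only for no effect and 92 µM tetraoctylammonium bromide for full effect; nearly all actives have a fitted effect of over 60% in size.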 An outline of the steps:
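Human lymphoblastoid LYMP2-024 cells (2500/well) rested 5 hr, then treated with compound for 24 hr at 37 C in complete medium. Viability was measured as intracellular ATP by CellTiter-Glo luminescence. AC50 values came from Hill-equation fits.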

Test [2] is described as follows: Cell Viability - LYMP2-026 (AID 989). Note: % is set by controls: 0 for no effect and ±100 for the full control effect; nearly all actives have a fitted effect of over 50% in size. An outline of the steps:
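Human lymphoblastoid LYMP2-026 cells, 2500/well, exposed to compound 24 h at 37 C in complete medium. Viability as intracellular ATP by CellTiter-Glo luminescence; AC50 from Hill fits of qHTS concentration-response.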

Test [3] can be described thus: Cell Viability - LYMP1-002 - Assay at 24 hr (AID 993). Note: % is set by controls: 0 for no effect and ±100 for the full control effect. Put shortly:
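Human lymphoblastoid LYMP1-002 cells (2500/well) treated 24 h at 37 °C; viability as intracellular ATP by CellTiter-Glo luminescence. Tetraoctylammonium bromide as positive control; AC50 from Hill-equation fits of qHTS concentration-response.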

Test [4] is described as follows: Cell Viability - LYMP1-002 - Assay at 40 hr (AID 994).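 Note: 0% = DMSO only and full inhibition = 92 µM tetraoctylammonium bromide; nearly all actives have a fitted effect of over 60% in size.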 An outline of the steps: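 LYMP1-002 human lymphoblastoid cells (2500/well, complete medium) were treated with compounds for 40 hr at 37 C. Intracellular ATP was measured by CellTiter-Glo luminescence, and AC50 values came from Hill-equation fits of concentration-response data; tetraoctylammonium bromide was the positive control.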

A short description of test [5]: qHTS Assay for Identification of Small Molecule Inducers of Hypoxia Response (AID 2120; active = well fitted curve in the direction sought with a large enough effect in the signal ratio, with a control signal flat, not every such curve was filed as active; the % refers to the signal ratio; note: 0% is about no effect). An outline of the steps: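 HRE-bla ME-180 cells in Opti-MEM with 0.5% dialyzed FBS, pre-plated 4-5 h, then compound titration for 17 h at 37 degrees Celsius. CCF4 loaded 2.5 h at room temperature; 460/530 nm ratio gave %Activity and AC50 for induction.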
On the technique in general: In qHTS, concentration-response curves come from the screen itself.

The nature of test [6]: qHTS Assay for Lipid Storage Modulators (AID 1519; calls by dose curve; for activity change, negative = inhibition: % is set by controls: 0 for no effect and ±100 for the full control effect). As to conditions: Drosophila S3 cells, BODIPY lipid droplet/cell ratio, laser cytometry, cells loaded with oleic acid. An outline of the steps:
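Cells seeded at 5,000 per well were treated with compounds over a concentration series and loaded with oleic acid (400 uM, as added). Lipid droplet fluorescence (488 nm excitation, 500-530 nm channel) was read by laser-scanning cytometry and normalized to 20 uM Triacsin C.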

In test [7] the target is Alpha-galactosidase A (Homo sapiens) (UniProt P06280). Nature of the test: Counterscreen for Glucocerebrosidase Inhibitors: qHTS Assay for Human alpha-Galactosidase at pH 4.5 (AID 992). Note: 0% is about no effect. Put shortly:
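Concentration-response curves (0.7 nM to 77 uM final) were modeled with the Hill equation to give AC50. Reactions: 2 nM enzyme, 80 uM fluorogenic alpha-galactoside, pH 4.5 citric acid buffer, 20 min, room temperature.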

The target in test [8] is alpha-glucosidase (Oryza sativa, rice) (UniProt Q653V4). Nature of the test: Counterscreen for Glucocerebrosidase Inhibitors: qHTS Assay for Rice alpha-Glucosidase at pH 5.0 (AID 997).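 Note: 0% = full activity with enzyme and -100% = basal without enzyme.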 An outline of the steps: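 Rice alpha-glucosidase (4 nM final) with 400 uM 4-methylumbelliferyl-alpha-D-glucopyranoside in citrate buffer pH 5.0, 20 min at room temperature, stopped at pH 10; fluorescence 365/440 nm, compounds 0.7 nM–77 uM, AC50 from Hill fits.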
For orientation: Counterscreens check selectivity or assay interference.

Test [9] addresses DNA repair nuclease/redox regulator APEX1 (Homo sapiens) (UniProt P27695). Nature of the test: qHTS Validation Assay for Inhibitors of the Human Apurinic/apyrimidinic Endonuclease 1 (APE1) (AID 1705;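 note: TAMRA fluorescence gain over two minutes as APE1 cuts a quenched THF abasic duplex; % is set by controls: 0 for no effect and ±100 for the full control effect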). An outline of the steps: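 Activity read as rising fluorescence (598 nm emission, 525 nm excitation) from incision of a TAMRA/BHQ-2 duplex carrying a THF abasic site (50 nM). Compound and enzyme sat 15 min at RT before substrate start; signal change between first and third 60-s reads.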

The nature of test [10]: Counterscreen for APE1 Inhibitors: Fluorescent Dye Displacement Validation Assay (AID 1707).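 Note: plate controls were ThO with dsDNA and no compound for no effect and ThO without dsDNA for full effect.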 Put shortly:
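Assay buffer: Tris-HCl pH7.5 with 50mM NaCl, 2 mM MgCl2, 0.01% Tween-20. Dye 250 nM, duplex 50 nM final. Readout: decrease in ThO endpoint fluorescence, 480 nm excitation, 540 nm emission.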

A short description of test [11]: qHTS for differential inhibitors of proliferation of Plasmodium falciparum line 7G8 (AID 1815).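 For activity change, negative = inhibition: plate controls were vehicle wells for no effect and reference inhibitor wells for full effect.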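 Note: parasite growth measured after three days of incubation.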 Note: potency is the fitted concentration of half-maximal effect.
The nature of test [12]: qHTS for differential inhibitors of proliferation of Plasmodium falciparum line GB4 (AID 1816).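 For activity change, negative = inhibition: 0% = vehicle DMSO and -100% = reference inhibitor.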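 Note: parasite growth measured after 72 h incubation.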 Note: potency is the fitted concentration of half-maximal effect. Particulars: Potency: Plasmodium falciparum GB4 proliferation inhibition.
The nature of test [13]: qHTS for differential inhibitors of proliferation of Plasmodium falciparum line 3D7 (AID 1876). Note: potency is the fitted concentration of half-maximal effect.
The nature of test [14]: qHTS for differential inhibitors of proliferation of Plasmodium falciparum line D10 (AID 1877).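 For activity change, negative = inhibition: plate controls were vehicle wells for no effect and reference inhibitor wells for full effect.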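 Note: parasites grown with compound for 72 h before DNA staining.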 Note: potency is the fitted concentration of half-maximal effect.
A short description of test [15]: qHTS for differential inhibitors of proliferation of Plasmodium falciparum line HB3 (AID 1886).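 For activity change, negative = inhibition: plate controls were vehicle for no effect and reference inhibitor for full effect.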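 Note: parasites grown with compound for 72 h before SYBR Green readout.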 Note: potency is the fitted concentration of half-maximal effect. As to conditions: Potency: Plasmodium falciparum HB3 proliferation inhibition.
The target of test [16] is Ferritin light chain (Equus caballus) (UniProt P02791). Nature of the test: qHTS Validation Assay for Identification of Novel General Anesthetics (AID 2323). Note: % is set by controls: 0 for no effect and ±100 for the full control effect. Put shortly:
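Competitive displacement of the profluorescent anesthetic 1-AMA (50% saturated, PBS) from 10 uM apoferritin, 10 min, room temperature. Activity is normalized 380/535 nm fluorescence; concentration-response fitted with a four-parameter Hill equation.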

Test [17] addresses ATP-dependent DNA helicase Q1 (Homo sapiens) (UniProt P46063). Nature of the test: qHTS Validation Assay for Inhibitors of RecQ-Like Dna Helicase 1 (RECQ1) (AID 2353).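 Note: plate controls were DMSO vehicle for no effect and enzyme-free control for full effect.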 Put shortly:
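50 nM RECQ1T1 preincubated 15 min with compound in Tris pH 8.0 buffer with MgCl2, DTT, Tween-20 and 2.5 ug/ml poly(dI-dC); started with 200 nM TAMRA/BHQ-2 forked duplex and 2 mM ATP. Unwinding read as fluorescence (525/598 nm), two reads 2 h apart.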

Test [18] is described as follows: qHTS for differential inhibitors of proliferation of Plasmodium falciparum line W2 (AID 1883).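 Note: potency is the fitted concentration of half-maximal effect; parasites grown with compound for 72 h before lysis and staining.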 As to conditions: Potency: Plasmodium falciparum W2 proliferation inhibition.
Setting [19] is: measured here: cell count channel max response.
Where [20] appears, read: measured here: lipid channel max response.

ATP-dependent DNA helicase Q1 (Homo sapiens), sequence (P46063 whole entry, looked up): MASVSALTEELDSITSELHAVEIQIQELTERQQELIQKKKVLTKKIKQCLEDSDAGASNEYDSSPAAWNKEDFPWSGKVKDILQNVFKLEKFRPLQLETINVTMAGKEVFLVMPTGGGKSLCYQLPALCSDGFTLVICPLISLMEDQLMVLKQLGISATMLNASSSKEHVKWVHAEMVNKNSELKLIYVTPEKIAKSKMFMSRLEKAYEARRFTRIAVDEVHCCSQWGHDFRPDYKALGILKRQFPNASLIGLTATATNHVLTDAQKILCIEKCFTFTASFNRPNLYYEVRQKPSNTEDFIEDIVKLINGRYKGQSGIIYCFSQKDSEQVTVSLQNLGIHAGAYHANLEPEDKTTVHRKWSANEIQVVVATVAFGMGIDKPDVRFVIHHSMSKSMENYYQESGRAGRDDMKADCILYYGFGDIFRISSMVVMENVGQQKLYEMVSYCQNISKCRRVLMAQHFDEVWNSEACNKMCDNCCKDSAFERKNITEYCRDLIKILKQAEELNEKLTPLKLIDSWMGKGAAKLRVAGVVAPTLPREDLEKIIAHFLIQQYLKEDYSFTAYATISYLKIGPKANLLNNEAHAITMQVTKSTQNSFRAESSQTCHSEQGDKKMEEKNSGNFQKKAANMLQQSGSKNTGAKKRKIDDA
Ferritin light chain (Equus caballus), sequence (P02791 2-175 limits assumed): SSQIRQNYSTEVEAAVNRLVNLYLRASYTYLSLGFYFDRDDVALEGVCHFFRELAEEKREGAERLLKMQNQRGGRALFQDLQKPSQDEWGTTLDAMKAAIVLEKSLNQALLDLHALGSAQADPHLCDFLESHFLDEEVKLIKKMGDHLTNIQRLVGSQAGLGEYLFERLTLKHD
DNA repair nuclease/redox regulator APEX1 (Homo sapiens), sequence (P27695 whole entry, looked up): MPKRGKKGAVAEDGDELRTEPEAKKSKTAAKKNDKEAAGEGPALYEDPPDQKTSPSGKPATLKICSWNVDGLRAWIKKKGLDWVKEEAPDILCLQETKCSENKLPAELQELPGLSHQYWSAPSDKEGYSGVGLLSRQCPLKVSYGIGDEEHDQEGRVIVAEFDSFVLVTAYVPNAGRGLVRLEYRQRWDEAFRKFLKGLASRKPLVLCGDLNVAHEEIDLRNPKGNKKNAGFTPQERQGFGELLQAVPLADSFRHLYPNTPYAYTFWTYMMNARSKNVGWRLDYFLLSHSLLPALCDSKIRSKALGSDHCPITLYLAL
Alpha-galactosidase A (Homo sapiens), sequence (P06280 whole entry, looked up): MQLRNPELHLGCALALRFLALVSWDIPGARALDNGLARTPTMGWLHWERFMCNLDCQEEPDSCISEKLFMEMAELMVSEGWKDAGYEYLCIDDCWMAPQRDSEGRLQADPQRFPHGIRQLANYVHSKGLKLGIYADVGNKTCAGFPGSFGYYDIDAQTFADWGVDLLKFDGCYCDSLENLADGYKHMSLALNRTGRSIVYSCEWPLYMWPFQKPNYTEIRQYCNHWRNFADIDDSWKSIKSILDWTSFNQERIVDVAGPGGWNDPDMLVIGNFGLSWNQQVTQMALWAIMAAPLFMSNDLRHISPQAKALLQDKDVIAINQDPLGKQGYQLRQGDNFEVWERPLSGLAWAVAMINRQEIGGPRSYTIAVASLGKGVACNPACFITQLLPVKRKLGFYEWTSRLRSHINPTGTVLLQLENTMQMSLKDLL

On to `[Cl][In]([Cl])[Cl]`, for which the result in [1] and in test [5] was inactive. For the same molecule, the Potency entry in [2], in test [3] and in test [4] was “inactive” throughout.

For `CC12CCC(CC1)C(C)(C)O2`, the outcome in [1] and in test [5] was inactive. Besides, the Potency entry in test [2], in test [3] and in [4] was “inactive” each time. Moreover, the activity change, negative = inhibition in test [6] (at 57.5 µM (top of the series)) was 2.95% (inactive). The max response was -6.11% in test [6] (setting [19]) and -2.37% in [6] (setting [20]).

For the molecule `CC(=O)OCC(=O)[C@@]1(O)CC[C@H]2[C@@H]3CCC4=CC(=O)CC[C@]4(C)[C@H]3C(=O)C[C@@]21C`, the outcome in [7], in test [8] and in test [16] was inactive. In addition, the Potency entry in [9], in test [10], in test [11], in test [12], in [13] and in test [14] was “inactive” in each case. Besides, the Potency result in test [15] and in [17] was “inactive” in each case.

Consider `CC1(C)[C@@H]2CC[C@@]1(C)C(=O)C2`, for which the outcome in test [1] and in [5] was inactive. Further, the Potency entry in [2], in test [3] and in [4] was “inactive” in each case. The activity change, negative = inhibition in [6] (at 57.5 µM (top of the series)) is 1.5% (inactive). Also, the figures for the max response in test [6] (setting [19]) and in test [6] (setting [20]) were -8.09% and -6.29%, respectively.

In the case of `NCCNCCNCCN`, the molecule was classed as inactive in test [1] and in test [5]. In addition, the Potency entry in test [2], in [3] and in test [4] was “inactive” each time.

Turning to `CNCCCC1c2ccccc2C=Cc2ccccc21`, the result in test [7], in test [8] and in [16] was inactive. For the same molecule, the Potency entry in test [9], in test [10] and in [17] was “inactive” in each case. In addition, the Potency is 5.62 µM (active) in test [11]; 10 µM (active) in test [12]; 10 µM (active) in test [13]; 14.1 µM (active) in test [14]; 4.47 µM (active) in test [18]; 11.2 µM (active) in [15].

`CCCCOC(=O)c1ccc(O)cc1`: in test [1], the outcome was inactive. Besides, the Potency result in test [2], in [3] and in [4] was “inactive” each time. The activity change, negative = inhibition in test [6] (at 25.7 µM (top of the series)) is -2.55% (inactive). Further, the max response in [6] (setting [19]) is -1.21%; in test [6] (setting [20]), -4.1%.

For `CNC(=O)Oc1ccc2c(c1)[C@]1(C)CCN(C)[C@@H]1N2C`, the Potency result in test [9], in [10] and in test [17] was “inactive” throughout. Moreover, the call in test [16] was inactive.

As for `O=C1O[C@H]([C@@H](O)CO)C(O)=C1O`, the outcome in test [1] and in test [5] was inactive. The Potency entry in test [2], in [3] and in [4] was “inactive” each time.

`NC(=O)c1ncn([C@@H]2O[C@H](CO)[C@@H](O)[C@H]2O)n1`: the outcome in [1], in test [7], in test [8] and in [16] was inactive. For the same molecule, the Potency entry in [2], in test [3], in test [4], in [9], in test [10] and in [14] was “inactive” each time. Besides, the Potency result in [15] and in test [17] was “inactive” each time.

With `CCCn1cnc2c1c(=O)n(CCCCC(C)=O)c(=O)n2C`, the molecule was classed as inactive in test [7], in [8] and in [16]. Further, the Potency entry in [9], in test [10] and in test [17] was “inactive” in each case. Besides, the Potency in test [18] is 12.6 µM (active).
